# Test results taken from ChEMBL document CHEMBL5308504, “Tm Shift (DSF) assay results for EUbOPEN Chemogenomics Library” (2023).
# What was measured:
# Conditions in all cases: Compound concentration 20.0 uM, Protein concentration 2.0 uM, Result type QC Liability
# [1] = molecular target: Tyrosine-protein kinase ABL1 (Homo sapiens) (UniProt P00519)
# [2] = molecular target: Cyclin-dependent kinase 2 (Homo sapiens) (UniProt P24941)
# [3] = molecular target: Casein kinase I isoform delta (Homo sapiens) (UniProt P48730)
# Sequence of Casein kinase I isoform delta (Homo sapiens) (P48730 whole entry, looked up, canonical isoform): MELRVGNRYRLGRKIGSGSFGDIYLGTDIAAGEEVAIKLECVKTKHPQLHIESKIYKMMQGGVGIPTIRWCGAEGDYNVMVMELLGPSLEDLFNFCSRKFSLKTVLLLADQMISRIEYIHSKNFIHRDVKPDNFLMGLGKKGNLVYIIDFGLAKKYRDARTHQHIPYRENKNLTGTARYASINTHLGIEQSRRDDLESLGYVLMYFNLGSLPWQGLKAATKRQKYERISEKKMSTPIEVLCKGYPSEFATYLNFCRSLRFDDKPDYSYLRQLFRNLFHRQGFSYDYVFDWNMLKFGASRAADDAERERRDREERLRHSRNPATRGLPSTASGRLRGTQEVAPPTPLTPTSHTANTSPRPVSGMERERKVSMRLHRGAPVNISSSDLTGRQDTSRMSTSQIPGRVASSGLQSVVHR
# [4] = molecular target: Glycogen synthase kinase-3 beta (Homo sapiens) (UniProt P49841)
# Sequence of Glycogen synthase kinase-3 beta (Homo sapiens) (P49841 whole entry, looked up): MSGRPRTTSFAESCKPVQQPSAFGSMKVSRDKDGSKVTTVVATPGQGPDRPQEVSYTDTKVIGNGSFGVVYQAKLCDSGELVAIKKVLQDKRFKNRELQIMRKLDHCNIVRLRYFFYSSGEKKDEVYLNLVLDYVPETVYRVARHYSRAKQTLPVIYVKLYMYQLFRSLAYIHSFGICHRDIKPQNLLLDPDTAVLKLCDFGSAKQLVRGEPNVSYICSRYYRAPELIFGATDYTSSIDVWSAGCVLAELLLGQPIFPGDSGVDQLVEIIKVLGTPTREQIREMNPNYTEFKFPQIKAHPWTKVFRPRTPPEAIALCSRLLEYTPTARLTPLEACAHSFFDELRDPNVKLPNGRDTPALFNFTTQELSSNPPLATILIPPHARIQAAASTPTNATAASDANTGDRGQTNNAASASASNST
# [5] = molecular target: Mitogen-activated protein kinase 1 (Homo sapiens) (UniProt P28482)
# Sequence of Mitogen-activated protein kinase 1 (Homo sapiens) (P28482 whole entry): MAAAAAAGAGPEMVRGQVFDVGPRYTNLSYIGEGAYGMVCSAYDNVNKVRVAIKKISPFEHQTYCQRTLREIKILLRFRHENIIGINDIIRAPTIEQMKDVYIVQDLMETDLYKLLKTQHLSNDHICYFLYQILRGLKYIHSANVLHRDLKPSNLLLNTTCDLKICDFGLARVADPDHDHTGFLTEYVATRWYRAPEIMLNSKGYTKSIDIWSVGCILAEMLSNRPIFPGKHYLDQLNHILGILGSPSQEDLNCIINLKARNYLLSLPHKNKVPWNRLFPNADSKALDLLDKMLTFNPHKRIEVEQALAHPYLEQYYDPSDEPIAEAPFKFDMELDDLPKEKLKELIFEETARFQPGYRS
# [6] = molecular target: T1, Aurora kinase A (Homo sapiens) (UniProt O14965)
# T1 sequence (whole entry): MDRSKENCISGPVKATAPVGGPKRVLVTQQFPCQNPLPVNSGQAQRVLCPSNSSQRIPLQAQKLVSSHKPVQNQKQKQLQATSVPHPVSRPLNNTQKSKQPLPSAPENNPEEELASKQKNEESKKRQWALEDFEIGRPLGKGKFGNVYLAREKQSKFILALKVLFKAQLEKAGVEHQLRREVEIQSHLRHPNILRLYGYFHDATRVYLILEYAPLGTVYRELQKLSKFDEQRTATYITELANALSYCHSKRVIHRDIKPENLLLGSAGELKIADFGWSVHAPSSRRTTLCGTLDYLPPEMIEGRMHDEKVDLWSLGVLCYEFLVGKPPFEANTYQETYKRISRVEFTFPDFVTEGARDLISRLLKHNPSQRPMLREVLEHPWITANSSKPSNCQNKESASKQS
# Sequence of Tyrosine-protein kinase ABL1 (Homo sapiens) (P00519 whole entry): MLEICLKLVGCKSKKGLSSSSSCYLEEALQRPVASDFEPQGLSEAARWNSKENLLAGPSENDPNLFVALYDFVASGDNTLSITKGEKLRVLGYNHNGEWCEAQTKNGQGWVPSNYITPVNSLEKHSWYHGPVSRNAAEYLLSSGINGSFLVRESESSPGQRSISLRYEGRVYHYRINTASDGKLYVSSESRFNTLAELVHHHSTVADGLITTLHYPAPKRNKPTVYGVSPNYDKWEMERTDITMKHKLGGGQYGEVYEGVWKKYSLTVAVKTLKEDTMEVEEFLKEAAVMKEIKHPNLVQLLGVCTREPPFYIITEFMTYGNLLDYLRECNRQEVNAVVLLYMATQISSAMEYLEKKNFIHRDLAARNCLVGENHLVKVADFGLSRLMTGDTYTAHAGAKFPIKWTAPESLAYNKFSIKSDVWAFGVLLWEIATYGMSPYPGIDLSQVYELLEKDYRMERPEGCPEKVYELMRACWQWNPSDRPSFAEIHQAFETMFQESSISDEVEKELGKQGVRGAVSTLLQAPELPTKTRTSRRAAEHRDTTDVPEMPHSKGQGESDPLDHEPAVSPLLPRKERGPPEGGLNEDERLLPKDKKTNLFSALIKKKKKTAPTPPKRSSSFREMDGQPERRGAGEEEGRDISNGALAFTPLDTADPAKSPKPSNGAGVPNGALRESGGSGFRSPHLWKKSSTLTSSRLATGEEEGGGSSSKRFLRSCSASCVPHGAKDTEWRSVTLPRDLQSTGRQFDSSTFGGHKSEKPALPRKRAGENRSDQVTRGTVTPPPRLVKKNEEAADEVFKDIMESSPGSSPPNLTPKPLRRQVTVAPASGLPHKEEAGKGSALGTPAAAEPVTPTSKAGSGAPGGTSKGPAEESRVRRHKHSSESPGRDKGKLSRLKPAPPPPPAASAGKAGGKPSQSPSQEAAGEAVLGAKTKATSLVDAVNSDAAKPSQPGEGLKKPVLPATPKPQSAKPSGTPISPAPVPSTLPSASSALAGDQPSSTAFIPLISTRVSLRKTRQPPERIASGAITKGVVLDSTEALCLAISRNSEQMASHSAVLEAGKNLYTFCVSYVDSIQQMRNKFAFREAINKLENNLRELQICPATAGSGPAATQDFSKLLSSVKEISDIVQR
SMILES,ΔTm [1],ΔTm [2],ΔTm [3],ΔTm [4],ΔTm [5],ΔTm [6]
Cc1ccc(NS(=O)(=O)c2ccc3c(c2)C2C=CCC2C(c2ccc(C(=O)O)cc2)N3)cc1C (stereo not given),-0.61 °C,1.5 °C,0.36 °C,-1.27 °C,-3.84 °C,-2.29 °C
CCc1nc(C2CCC2)n2nc(-c3ccccc3)[nH]c(=O)c12,0.18 °C,1.98 °C,0.4 °C,1.45 °C,0.11 °C,1.13 °C
C[C@@]1(Cc2ccc(C#N)cc2)C(=O)N(c2cc(Cl)cc(Cl)c2)c2ncc(C(=O)NC3(c4nc(C5CCC5)no4)CC3)n21,0.13 °C,-0.03 °C,3.08 °C,10.7 °C,3.07 °C,11.8 °C
Cc1cc(S(=O)(=O)N2CC(C)(C)c3cc(-c4ccc(C(F)(F)F)cc4)ccc32)ccc1OCC(=O)O,0 °C,-2.88 °C,-0.16 °C,-5.32 °C,-9.76 °C,-1.56 °C
COc1cc2ncnc(Nc3ccc4c(cnn4Cc4ccccc4)c3)c2cc1OC,-2.25 °C,-2.73 °C,0.02 °C,-2.74 °C,-0.38 °C,0.63 °C
COc1cc2ncnc(Nc3ccc(F)c(Cl)c3)c2cc1OCCN(C)C[C@H](C)O,2.95 °C,0.34 °C,1.99 °C,-0.21 °C,0.43 °C,0.41 °C
O=C(Nc1ccccc1C(=O)O)c1cc(S(=O)(=O)c2ccccc2)ccc1Cl,0.07 °C,1.6 °C,0.6 °C,0.85 °C,0.86 °C,1.09 °C
Cc1ncsc1-c1ccc(CNC(=O)[C@@H]2C[C@H](O)CN2C(=O)[C@@H](NC(=O)C2(F)CC2)C(C)(C)C)c(OCCOc2ccc(CN3CCN(c4cc(-c5ccccc5O)nnc4N)CC3)cc2)c1 (relative stereo),0.51 °C,2.76 °C,6.03 °C,0.29 °C,0.5 °C,3.42 °C
Cn1cncc1-c1cn(-c2cccc(C(=O)Nc3cccc(C(F)(F)F)c3)c2)nn1,7.19 °C,0.01 °C,-7.39 °C,-0.16 °C,-8.38 °C,1.95 °C
CN1CCc2cc(Nc3ncc(C(F)(F)F)c(NCc4cc[nH]n4)n3)ccc2C1,5.79 °C,7.99 °C,2.14 °C,6.33 °C,1.88 °C,11.3 °C
CCc1c(-c2ccc3[nH]ncc3c2)cnc(N)c1-c1ccc(O)cc1,1.38 °C,2.8 °C,1.28 °C,1.03 °C,0.44 °C,3.28 °C
COc1ccc(CC[C@@H](OC(=O)[C@H]2CCCCN2C(=O)[C@@H](c2cc(OC)c(OC)c(OC)c2)C2CCCCC2)c2cccc(OCCN3CCOCC3)c2)cc1OC,-1.34 °C,-4.12 °C,-1.85 °C,-1.12 °C,-0.42 °C,-1.27 °C
Cc1ccc(NC(=O)c2ccc(CN3CC[C@H](N(C)C)C3)c(C(F)(F)F)c2)cc1Nc1nccc(-c2cncnc2)n1,17.6 °C,0.7 °C,0.73 °C,0.08 °C,0.9 °C,0.26 °C
c1ccc2c(-c3coc4cc(-c5ccc(N6CCNCC6)cc5)cnc34)ccnc2c1,3.66 °C,-0.03 °C,1.09 °C,-0.47 °C,0 °C,-0.46 °C
CC(=O)Oc1ccc2c(c1)[C@@]1(C)CCC[C@](C)(C(=O)OC(=O)[C@@]3(C)CCC[C@]4(C)c5cc(OC(C)=O)ccc5CC[C@@H]34)[C@@H]1CC2,0.17 °C,0.49 °C,0.28 °C,-0.85 °C,-2.79 °C,-1.32 °C
CN(C(=O)c1cnn2cccnc12)c1cc2c(cc1N1CCOCC1)C(=O)N(C[C@@H](F)C(C)(C)O)C2,0.37 °C,-0.41 °C,-0.06 °C,-0.42 °C,0.49 °C,-0.66 °C
CC(C)(C[C@H]1CN(S(=O)(=O)c2cccc(C(F)(F)F)c2)c2cc(-c3cc(F)cc(OC(F)F)c3)ccc2O1)C(=O)O,-1.5 °C,-2.02 °C,-2.71 °C,-2.26 °C,-6.9 °C,-3.89 °C
Oc1c(-c2cccnc2)cnn1-c1ccccn1,-0.25 °C,0.31 °C,0.78 °C,-0.42 °C,0.36 °C,-0.05 °C
CN1CC(=O)N(C)c2cnc(Nc3ccc(NC(=O)Nc4cccc(C(=O)O)c4)cc3)nc21,0.56 °C,-0.17 °C,0.58 °C,1.43 °C,0.43 °C,2 °C
Cc1ncc(C(=O)Nc2cc(C(C)(C)C)on2)cc1-n1cc(-c2cnn(C)c2C)nn1,9.67 °C,0.45 °C,2.28 °C,-0.79 °C,0.26 °C,-0.09 °C
N=C(N)NCCC[C@@H](NC(=O)C(c1ccccc1)c1ccccc1)C(=O)NCc1ccc(CNC(N)=O)cc1,0.37 °C,0.62 °C,0.21 °C,-0.25 °C,0.26 °C,0.1 °C
CC#CC(=O)N1CCN(c2nc(-c3ccc(Oc4ccccc4)cc3)c(C(N)=O)s2)CC1,-0.27 °C,-1.44 °C,-8 °C,-2.57 °C,-9.83 °C,-1.3 °C
O=C(O)C[C@H]1CC[C@H](c2ccc(NC(=O)c3nnc(Nc4ccc(F)c(F)c4)o3)cc2)CC1,-0.04 °C,0.24 °C,-0.9 °C,-0.67 °C,-2.59 °C,0.92 °C
CN(C)C(=O)Cn1cc(-c2nc([C@@](C)(c3ccc(-c4cnc(N)nc4)cc3)C3CC3)no2)cn1,1.32 °C,0.32 °C,0.5 °C,-0.36 °C,0.32 °C,2.6 °C
CCOC(=O)c1ccc(CN(Cc2ccc(-c3cccc(S(C)(=O)=O)c3)cc2)S(=O)(=O)c2c(C)cc(C)cc2C)o1,-2.07 °C,-2 °C,-1.52 °C,-0.28 °C,-3 °C,-3.1 °C
